Several values for one entry are separate records, joined by “and”; a condition that tells them apart may be missing. Identical values can stand only once. Among all 5,500 compounds or so, about 2,000 (36%) were called active. Not shown: some 18% with an inconclusive outcome. Rule as the data show it: active = normalized growth mostly below about 0.91 (no sharp cut-off); inconclusive = no clear call, values can overlap the other calls; inactive = mostly above about 0.92. Some of the results follow.
Assay: chemical genetic growth profiling, strain panel (AID 1159580);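 also: tested at 20 µM; growth read once vehicle control cultures reached saturation at 30 °C; 1 = growth at the plate median or of vehicle wells; lower values mean less growth of the strain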
Details: growth OD

Measured: normalized growth

CC1(C)O[C@@H]2CC3C4CCC5=CC(=O)CCC5(C)C4(F)C(O)CC3(C)[C@]2(C(=O)CCl)O1 (stereo partly specified)
inactive: S. cerevisiae deletion strains, locus YAL013W, strain DEP1, active compounds read low 0.996 | S. cerevisiae deletion strains, locus YBR021W, strain FUR4, active compounds read low 1.04 | S. cerevisiae deletion strains, locus YBR229C, strain ROT2, active compounds read low 1 | S. cerevisiae deletion strains, locus YCL029C, strain bik1, active compounds read low 1 | S. cerevisiae deletion strains, locus YDL035C, strain GPR1, active compounds read low 0.979 | S. cerevisiae deletion strains, locus YDL074C, strain BRE1, active compounds read low 1.02 | S. cerevisiae deletion strains, locus YDL101C, strain DUN1, active compounds read low 0.994 | S. cerevisiae deletion strains, locus YDL134C, strain PPH21, active compounds read low 0.994 | S. cerevisiae deletion strains, locus YDL185W, strain tfp1, active compounds read low 0.967 | S. cerevisiae deletion strains, locus YDL192W, strain arf1, active compounds read low 0.986 | S. cerevisiae deletion strains, locus YDR101C, strain arx1, active compounds read low 1.03 | S. cerevisiae deletion strains, locus YDR150W, strain NUM1, active compounds read low 0.981 | S. cerevisiae deletion strains, locus YDR162C, strain NBP2, active compounds read low 0.963 | S. cerevisiae deletion strains, locus YDR318W, strain mcm21, active compounds read low 0.979 | S. cerevisiae deletion strains, locus YDR388W, active compounds read low 0.996 | S. cerevisiae deletion strains, locus YDR502C, strain sam2, active compounds read low 0.99 | S. cerevisiae deletion strains, locus YEL061C, strain CIN8, active compounds read low 0.998 | S. cerevisiae deletion strains, locus YER110C, active compounds read low 0.975 | S. cerevisiae deletion strains, locus YER155C, strain BEM2, active compounds read low 1.01 | S. cerevisiae deletion strains, locus YER167W, strain BCK2, active compounds read low 0.994 | S. cerevisiae deletion strains, locus YGL078C, strain dbp3, active compounds read low 0.993 | S. cerevisiae deletion strains, locus YGL086W, strain mad1, active compounds read low 1.01 | S. cerevisiae deletion strains, locus YGL248W, strain PDE1, active compounds read low 1 | S. cerevisiae deletion strains, locus YGR078C, strain PAC10, active compounds read low 1.01 | S. cerevisiae deletion strains, locus YGR135W, strain pre9, active compounds read low 0.973 | S. cerevisiae deletion strains, locus YGR252W, strain gcn5, active compounds read low 1.02 | S. cerevisiae deletion strains, locus YHR030C, strain SLT2, active compounds read low 0.985 and 1 | S. cerevisiae deletion strains, locus YHR079C, strain IRE1 (second series), active compounds read low 0.992 | S. cerevisiae deletion strains, locus YHR079C, strain IRE1, active compounds read low 1 | S. cerevisiae deletion strains, locus YHR094C, strain hxt1, active compounds read low 0.998 | S. cerevisiae deletion strains, locus YHR129C, strain ARP1, active compounds read low 0.996 | S. cerevisiae deletion strains, locus YHR200W, strain rpn10, active compounds read low 0.988 | S. cerevisiae deletion strains, locus YIL066C, strain RNR3, active compounds read low 1 | S. cerevisiae deletion strains, locus YIL073C, strain SPO22, active compounds read low 0.889 | S. cerevisiae deletion strains, locus YIL125W, strain kgd1, active compounds read low 1.01 | S. cerevisiae deletion strains, locus YIR030C, strain dcg1, active compounds read low 0.983 | S. cerevisiae deletion strains, locus YJL095W, strain BCK1, active compounds read low 1.03 and 1.02 | S. cerevisiae deletion strains, locus YJL134W, strain LCB3, active compounds read low 0.989 | S. cerevisiae deletion strains, locus YJL168C, strain set2, active compounds read low 1 | S. cerevisiae deletion strains, locus YJL187C, strain SWE1 (second series), active compounds read low 1.01 | S. cerevisiae deletion strains, locus YJR043C, strain POL32, active compounds read low 1.01 | S. cerevisiae deletion strains, locus YJR066W, strain TOR1, active compounds read low 0.972 | S. cerevisiae deletion strains, locus YKL009W, strain mrt4, active compounds read low 0.956 | S. cerevisiae deletion strains, locus YKL068W, active compounds read low 0.98 | S. cerevisiae deletion strains, locus YKL085W, strain MDH1 (second series), active compounds read low 0.975 | S. cerevisiae deletion strains, locus YKL085W, strain MDH1, active compounds read low 0.975 | S. cerevisiae deletion strains, locus YKL190W, strain CNB1, active compounds read low 0.977 | S. cerevisiae deletion strains, locus YKR001C, strain vps1, active compounds read low 1.01 | S. cerevisiae deletion strains, locus YLR039C, strain RIC1, active compounds read low 0.938 | S. cerevisiae deletion strains, locus YLR058C, strain SHM2, active compounds read low 0.991 | S. cerevisiae deletion strains, locus YLR102C, strain apc9, active compounds read low 0.995 | S. cerevisiae deletion strains, locus YLR113W, strain HOG1, active compounds read low 1.04 | S. cerevisiae deletion strains, locus YLR262C, strain YPT6, active compounds read low 0.942 | S. cerevisiae deletion strains, locus YLR268W, strain sec22, active compounds read low 0.99 | S. cerevisiae deletion strains, locus YLR330W, strain CHS5, active compounds read low 0.996 | S. cerevisiae deletion strains, locus YLR342W, strain FKS1 (second series), active compounds read low 1.01 | S. cerevisiae deletion strains, locus YLR371W, strain rom2, active compounds read low 1 | S. cerevisiae deletion strains, locus YLR418C, strain cdc73, active compounds read low 0.944 | S. cerevisiae deletion strains, locus YML016C, strain PPZ1, active compounds read low 1 | S. cerevisiae deletion strains, locus YML032C, strain rad52, active compounds read low 1.01 | S. cerevisiae deletion strains, locus YML124C, strain tub3, active compounds read low 1 | S. cerevisiae deletion strains, locus YMR078C, strain ctf18, active compounds read low 0.99 | S. cerevisiae deletion strains, locus YMR223W, strain ubp8, active compounds read low 0.97 | S. cerevisiae deletion strains, locus YMR263W, strain SAP30, active compounds read low 1 | S. cerevisiae deletion strains, locus YMR307W, strain GAS1, active compounds read low 1.01 | S. cerevisiae deletion strains, locus YNL067W, strain RPL9B, active compounds read low 1.02 | S. cerevisiae deletion strains, locus YNL153C, strain GIM3, active compounds read low 1.06 | S. cerevisiae deletion strains, locus YNL183C, strain NPR1, active compounds read low 0.972 | S. cerevisiae deletion strains, locus YNL233W, strain BNI4, active compounds read low 1.04 | S. cerevisiae deletion strains, locus YNL250W, strain rad50, active compounds read low 0.987 | S. cerevisiae deletion strains, locus YNL271C, strain bni1, active compounds read low 0.986 | S. cerevisiae deletion strains, locus YNL298W, strain CLA4, active compounds read low 0.994 | S. cerevisiae deletion strains, locus YNL307C, strain MCK1, active compounds read low 0.995 | S. cerevisiae deletion strains, locus YNR052C, strain pop2, active compounds read low 0.985 | S. cerevisiae deletion strains, locus YOL006C, strain TOP1, active compounds read low 1.01 | S. cerevisiae deletion strains, locus YOL012C, strain htz1 0.917 | S. cerevisiae deletion strains, locus YOL147C, strain pex11, active compounds read low 0.996 | S. cerevisiae deletion strains, locus YOR061W, strain CKA2, active compounds read low 0.994 | S. cerevisiae deletion strains, locus YOR069W, strain VPS5, active compounds read low 0.99 | S. cerevisiae deletion strains, locus YOR136W, strain idh2, active compounds read low 0.995 | S. cerevisiae deletion strains, locus YOR144C, strain elg1, active compounds read low 1.01 | S. cerevisiae deletion strains, locus YOR184W, strain ser1, active compounds read low 0.958 | S. cerevisiae deletion strains, locus YOR231W, strain MKK1, active compounds read low 1.02 | S. cerevisiae deletion strains, locus YOR316C, strain cot1, active compounds read low 0.983 | S. cerevisiae deletion strains, locus YPL256C, strain CLN2, active compounds read low 0.989 | S. cerevisiae deletion strains, locus YPR119W, strain clb2, active compounds read low 0.997 | S. cerevisiae deletion strains, locus YPR141C, strain kar3, active compounds read low 0.99 | S. cerevisiae deletion strains, locus YPR163C, strain tif3, active compounds read low 0.993 | S. cerevisiae deletion strains, locus YPR167C, strain met16, active compounds read low 0.984 | S. cerevisiae deletion strains, strain wtn01, active compounds read low 0.987 | S. cerevisiae strains, strain wild type, active compounds read low 0.994
